{"source": "the supplement of paper PMC8371130", "note": "Counter-ions that a name gives are not always drawn.", "data": [{"test_system": "HL-1", "assay": "relative cell viability (CellTiter-Glo) vs DMSO control (% of DMSO control); higher = more viable cells", "conditions": "oxygen condition: hypoxia 48 h (1% O2) + reoxygenation 24 h; 5000 nM", "procedure,_shortened": "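In 384-well plates, 1000 HL-1 mouse atrial cardiomyocytes per well were plated with compounds at 40, 200, 1000 or 5000 nM in 0.01% DMSO. Hypoxia at 1% O2 for 48 h began one day later and was followed by 24 h of reoxygenation, with parallel plates held in normoxia. CellTiter-Glo luminescence gave cell viability relative to vehicle-treated control cells.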", "values": [{"smiles": "Cc1onc(-c2ccccc2)c1C(=O)N[C@@H]1C(=O)N2[C@@H]1SC(C)(C)[C@@H]2C(=O)O", "note": "[Oxacillin sodium monohydrate]", "relative cell viability": 110}, {"smiles": "O=C(CCCCCCC(=O)Nc1ccccc1)NO", "note": "[Vorinostat]", "relative cell viability": 27.2}, {"smiles": "CC1CCc2c(N3CCC(O)CC3)c(F)cc3c(=O)c(C(=O)O)cn1c23", "note": "(centres undefined) [Nadifloxacin]", "relative cell viability": 110}, {"smiles": "CCN(CCCc1ccccc1)CCCc1ccccc1", "note": "[Alverine Citrate]", "relative cell viability": 110}, {"smiles": "CC(=O)O[C@H]1C[C@@H]2CC[C@@H]3[C@H](CC[C@@]4(C)[C@H]3C[C@H]([N+]3(C)CCCCC3)[C@@H]4OC(C)=O)[C@@]2(C)C[C@@H]1N1CCCCC1", "note": "[Vecuronium Bromide]", "relative cell viability": 119}, {"smiles": "CNCCC(Oc1ccc(C(F)(F)F)cc1)c1ccccc1", "note": "(centres undefined) [Fluoxetine  HCl]", "relative cell viability": 110}, {"smiles": "CCCNC(C)C(=O)Nc1ccccc1C", "note": "(centres undefined) [Prilocaine]", "relative cell viability": 104}, {"smiles": "Cc1c(N(C)C)c(=O)n(-c2ccccc2)n1C", "note": "[Amidopyrine]", "relative cell viability": 114}, {"smiles": "CCCCN1CCCCC1C(=O)Nc1c(C)cccc1C", "note": "(centres undefined) [Bupivacaine hydrochloride]", "relative cell viability": 104}, {"smiles": "O=C1c2c(O)ccc(O)c2C(=O)c2c(NCCNCCO)ccc(NCCNCCO)c21", "note": "[Mitoxantrone Hydrochloride]", "relative cell viability": 3.1}, {"smiles": "CO[C@H]1C[C@@H]2CC[C@@H](C)[C@@](O)(O2)C(=O)C(=O)N2CCCC[C@H]2C(=O)O[C@H]([C@H](C)C[C@@H]2CC[C@@H](OC(=O)C(C)(CO)CO)[C@H](OC)C2)CC(=O)[C@H](C)/C=C(\\C)[C@@H](O)[C@@H](OC)C(=O)[C@H](C)C[C@H](C)/C=C/C=C/C=C/1C", "note": "[Temsirolimus]", "relative cell viability": 61.7}, {"smiles": "C[C@@H]1C[C@H]2[C@@H]3C[C@H](F)C4=CC(=O)C=C[C@]4(C)[C@@]3(F)[C@@H](O)C[C@]2(C)[C@@]1(O)C(=O)CO", "note": "[Flumethasone]", "relative cell viability": 106}, {"smiles": "C#C[C@]1(OC(C)=O)CC[C@H]2[C@@H]3CCC4=C[C@@H](OC(C)=O)CC[C@@H]4[C@H]3CC[C@@]21C", "note": "[Ethynodiol diacetate]", "relative cell viability": 111}, {"smiles": "CS(=O)(=O)c1ccc(C2=C(c3ccccc3)C(=O)OC2)cc1", "note": "[Rofecoxib]", "relative cell viability": 107}, {"smiles": "NS(=O)(=O)c1cc2c(cc1Cl)N=C(CSCc1ccccc1)NS2(=O)=O", "note": "[Benzthiazide]", "relative cell viability": 107}, {"smiles": "CC[C@H]1OC(=O)[C@H](C)[C@@H](O[C@H]2C[C@@](C)(OC)[C@@H](O)[C@H](C)O2)[C@H](C)[C@@H](O[C@@H]2O[C@H](C)C[C@H](N(C)C)[C@H]2O)[C@](C)(O)C[C@@H](C)/C(=N\\OCOCCOC)[C@H](C)[C@@H](O)[C@]1(C)O", "note": "[Roxithromycin]", "relative cell viability": 106}, {"smiles": "CC1=C(/C=C/C(C)=C/C=C/C(C)=C/C(=O)O)C(C)(C)CCC1", "note": "[Tretinoin]", "relative cell viability": 100}, {"smiles": "CCOC(=O)OC(C)OC1=C(C(=O)Nc2ccccn2)N(C)S(=O)(=O)c2ccccc21", "note": "(centres undefined) [Ampiroxicam]", "relative cell viability": 121}, {"smiles": "CC(O)(P(=O)(O)O)P(=O)(O)O", "note": "[Etidronate]", "relative cell viability": 109}, {"smiles": "COC(=O)[C@H](c1ccccc1Cl)N1CCc2sccc2C1", "note": "[Clopidogrel]", "relative cell viability": 111}, {"smiles": "C[C@H](CCC(=O)O)[C@H]1CC[C@H]2[C@@H]3[C@@H](O)C[C@@H]4C[C@H](O)CC[C@]4(C)[C@H]3CC[C@]12C", "note": "[Ursodiol]", "relative cell viability": 106}, {"smiles": "C[C@@H](O[C@H]1OCCN(Cc2nn(P(=O)(O)O)c(=O)[nH]2)[C@H]1c1ccc(F)cc1)c1cc(C(F)(F)F)cc(C(F)(F)F)c1", "note": "[Fosaprepitant dimeglumine]", "relative cell viability": 108}, {"smiles": "CC(=O)Oc1ccc(C(c2ccc(OC(C)=O)cc2)c2ccccn2)cc1", "note": "[Bisacodyl]", "relative cell viability": 111}, {"smiles": "Cc1cc(N)c2ccccc2[n+]1CCCCCCCCCC[n+]1c(C)cc(N)c2ccccc21", "note": "[Dequalinium chloride]", "relative cell viability": 112}, {"smiles": "CC1CNc2c(cccc2S(=O)(=O)N[C@@H](CCCNC(=N)N)C(=O)N2CC[C@@H](C)C[C@@H]2C(=O)O)C1", "note": "(some centres undefined) [Argatroban]", "relative cell viability": 106}, {"smiles": "CCCCNc1cc(C(=O)O)cc(S(N)(=O)=O)c1Oc1ccccc1", "note": "[Bumetanide]", "relative cell viability": 113}, {"smiles": "CCCCC(=O)O[C@H]1CC[C@H]2[C@@H]3CCc4cc(O)ccc4[C@H]3CC[C@]12C", "note": "[Estradiol valerate]", "relative cell viability": 108}, {"smiles": "C[C@@](Cc1ccc(O)c(O)c1)(NN)C(=O)O", "note": "[Carbidopa]", "relative cell viability": 106}, {"smiles": "O=c1[nH]cc(F)c(=O)[nH]1", "note": "[Adrucil]", "relative cell viability": 18.6}, {"smiles": "COc1ccccc1N1CCN(CC(O)COc2cccc3ccccc23)CC1", "note": "(centres undefined) [Naftopidil]", "relative cell viability": 101}, {"smiles": "OC(CCN1CCCC1)(c1ccccc1)C1CCCCC1", "note": "(centres undefined) [Procyclidine HCl]", "relative cell viability": 29.9}, {"smiles": "COc1ccc2cc1Oc1ccc(cc1)C[C@H]1c3c(cc4c(c3Oc3cc5c(cc3OC)CCN(C)[C@@H]5C2)OCO4)CCN1C", "note": "[Cepharanthine]", "relative cell viability": 49.8}, {"smiles": "C=C1CC[C@H](O)C/C1=C/C=C1\\CCC[C@]2(C)[C@@H]([C@H](C)/C=C/[C@H](C)C(C)C)CC[C@@H]12", "note": "[Vitamin D2]", "relative cell viability": 112}, {"smiles": "COc1cccc2c1C(=O)c1c(O)c3c(c(O)c1C2=O)C[C@@](O)(C(=O)CO)C[C@@H]3O[C@H]1C[C@H](N)[C@H](O)[C@H](C)O1", "note": "[Doxorubicin]", "relative cell viability": 16.7}, {"smiles": "CCOC(=O)c1c(C)n(C)c2ccc(O)cc12", "note": "[Mecarbinate]", "relative cell viability": 113}, {"smiles": "O=C(c1ccc(OCCN2CCCCC2)cc1)c1c(-c2ccc(O)cc2)sc2cc(O)ccc12", "note": "[Evista]", "relative cell viability": 54}, {"smiles": "CC(=O)O[C@H]1CC[C@@]2(C)C(=CC[C@@H]3[C@@H]2CC[C@]2(C)C(c4cccnc4)=CC[C@@H]32)C1", "note": "[Abiraterone Acetate]", "relative cell viability": 117}, {"smiles": "CN(Cc1cc(Br)cc(Br)c1N)C1CCCCC1", "note": "[Bromhexine HCl]", "relative cell viability": 102}, {"smiles": "C#CCN[C@@H]1CCc2ccccc21", "note": "[Rasagiline mesylate]", "relative cell viability": 102}]}]}
